Here are results for six compounds from PubChem BioAssay (NCATS).

One assay concerns MCC-26. The experiment in a line: qHTS assay to identify novel small-molecules to repurpose for Merkel cell carcinoma treatment (AID 1296009). Further: nearly all actives have a fitted effect of over 60% in size. Further: potency means the concentration at half of the fitted maximal effect. The settings on record: MCC and control cell lines, CellTiter-Glo viability, 72 h; series mostly up to 46 µM. In a few lines:
(§1)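 Luminescence from CellTiter-Glo, read 10 min after addition at room temperature, reported viability following a 72 hr, 37 degree celsius treatment with NPC or MIPE compounds in titration; values normalized to plate controls.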
On the technique in general: Quantitative high-throughput screening tests each substance at several concentrations.

In another assay the test system is C33A. The experiment in a line: Primary qHTS to identify gynecologic anti-cancer compounds using libraries of approved drugs and bioactive compounds (AID 1345084). Further: nearly all actives have a fitted effect of over 55% in size. The settings on record: Gynecologic cancer cell panel viability, ATPlite luminescence, 48 h; series mostly up to 57.5 µM. The method in brief:
(§2)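 In this quantitative HTS, cell killing is estimated from loss of ATP-dependent luciferase light. Cells see five compound concentrations over a 48 h exposure.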

In the next assay the test system is CAOV3. The description is as above. The following applies: Gynecologic cancer cell panel viability, ATPlite luminescence, 48 h; series mostly up to 57.5 µM. In a few lines:
as §2
For orientation: In ATP-based viability assays light output follows the ATP content of the culture.

In another assay the test system is CASKI. The assay is described as above. The settings on record: Gynecologic cancer cell panel viability, ATPlite luminescence, 48 h; series mostly up to 57.5 µM. In a few lines: as §2
A further assay relates to Es-2. Described as above. The settings on record: Gynecologic cancer cell panel viability, ATPlite luminescence, 48 h; series mostly up to 57.5 µM. In a few lines: as §2
A further assay has as its system HeLa. The assay is described as above. The following applies: Gynecologic cancer cell panel viability, ATPlite luminescence, 48 h; series mostly up to 57.5 µM. In a few lines:
as §2

For the next assay, the system named is Hek293T. The assay is described as above. The following applies: Gynecologic cancer cell panel viability, ATPlite luminescence, 48 h, control line for the selectivity index; series mostly up to 57.5 µM. In a few lines:
as §2

The subject of the next assay is JEG-3. The assay is described as above. The following applies: Gynecologic cancer cell panel viability, ATPlite luminescence, 48 h; series mostly up to 57.5 µM. The method in brief: as §2
A further assay has as its system OV90. Described as above. The following applies: Gynecologic cancer cell panel viability, ATPlite luminescence, 48 h; series mostly up to 57.5 µM. In a few lines:
as §2

The test system of the next assay is PA-1. The assay is described as above. The settings on record: Gynecologic cancer cell panel viability, ATPlite luminescence, 48 h; series mostly up to 57.5 µM. In a few lines:
as §2

The subject of a further assay is SKOV3. The description is as above. The following applies: Gynecologic cancer cell panel viability, ATPlite luminescence, 48 h; series mostly up to 57.5 µM. The method in brief: as §2
A further assay relates to Tov-21-G. The assay is described as above. The following applies: Gynecologic cancer cell panel viability, ATPlite luminescence, 48 h; series mostly up to 57.5 µM. The method in brief:
as §2

The subject of the next assay is Tov112D. The description is as above. The settings on record: Gynecologic cancer cell panel viability, ATPlite luminescence, 48 h; series mostly up to 57.5 µM. In a few lines:
as §2

A further assay concerns MKL-1. The experiment in a line: qHTS assay to identify novel small-molecules to repurpose for Merkel cell carcinoma treatment (AID 1296009). Further: nearly all actives have a fitted effect of over 60% in size. Further: potency means the concentration at half of the fitted maximal effect. The settings on record: MCC and control cell lines, CellTiter-Glo viability, 72 h; series mostly up to 46 µM. In a few lines: as §1
The test system of a further assay is MKL-2. The assay is described as above. The following applies: MCC and control cell lines, CellTiter-Glo viability, 72 h; series mostly up to 46 µM. The method in brief:
as §1

The next assay has as its system NIH3T3. The assay is described as above. The settings on record: MCC and control cell lines, CellTiter-Glo viability, 72 h; at 44.8 µM (top of the series) unless noted. The method in brief:
as §1

Another assay concerns UISO. Described as above. The settings on record: MCC and control cell lines, CellTiter-Glo viability, 72 h; series mostly up to 46 µM. The method in brief:
as §1

A further assay deals with WaGa. Described as above. The settings on record: MCC and control cell lines, CellTiter-Glo viability, 72 h; series mostly up to 46 µM. The method in brief: as §1
Assay [1] is described as follows: Drug repurposing screens with cells derived from glioblastoma tumor samples (AID 1345199). Further: nearly all actives have a fitted effect of over 40% in size. Further: potency means the concentration at half of the fitted maximal effect. The settings on record: GBM patient neurospheres viability, ATP luminescence, 48 h. In a few lines:
(§3)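 Primary testing used CD133+ neurospheres from four GBM patients, seven concentrations, 48 h exposure and ATP-based viability; confirmation added three slower-growing patient lines.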

In another assay the test system is astro. The description is as above. The following applies: viability, ATP luminescence, 48 h; series mostly up to 45.9 µM. The method in brief:
as §3

Where [2] appears, read: at 46.1 µM (top of the series), tumour line C.
Where [3] appears, read: at 91.6 µM (top of the series), tumour line B.
Where [4] appears, read: at 91.6 µM (top of the series), tumour line D.
Where [5] appears, read: at 99.2 µM (top of the series), tumour line C.

Results filed as inconclusive are left out. The source holds several records for some structures; these can differ, active in one and inactive in another. Unmarked numbers belong to inactive results. Activity calls are given as the source filed them. The call rests on the fitted dose curve; in most records, active means well fitted curve in the direction sought with a large enough effect; inconclusive means small, poorly fitted or top-dose-only effect, or another doubt; inactive means no such curve, though single readings can be large; an effect the other way counts as inactive or inconclusive.
On the % scale 0 is the no-effect control and ±100 the full control effect.

As to `O=Cc1ccc(O)c(O)c1O`, the Potency result with MCC-26, in the assay with C33A, in the assay with CAOV3, in the assay with CASKI, in the assay on Es-2 and in the assay with HeLa was “inactive” in each case. Besides, the Potency result in the assay with Hek293T, with JEG-3, in the assay on OV90, in the assay on PA-1, in the assay on SKOV3 and in the assay with Tov-21-G was “inactive” throughout. Also, the Potency result in the assay on Tov112D was “inactive”.

Regarding `CN(C)CCn1nnnc1SCC1=C(C(=O)O)N2C(=O)[C@@H](NC(=O)Cc3csc(N)n3)[C@H]2SC1`, the Potency entry in the assay on MCC-26, with MKL-1, in the assay with MKL-2, in the assay on UISO, in the assay with WaGa and in the assay on C33A was “inactive” throughout. Also, the Potency result in the assay on CAOV3, with CASKI, in the assay with Es-2, in the assay with HeLa, in the assay with Hek293T and with JEG-3 was “inactive” throughout. For the same compound, the Potency result in the assay on OV90, with PA-1, with SKOV3, in the assay on Tov-21-G and with Tov112D was “inactive” in each case. Further, the compound was called inactive in the assay on NIH3T3. The activity, negative = cell killing is 7.42% in assay [1] (at 20 µM (top of the series), tumour line C); -1.03% in assay [1] (at 21.2 µM (top of the series), tumour line B); -12.5% in assay [1] (at 21.2 µM (top of the series), tumour line D).

Regarding `CCCOC(=O)c1ccc(O)cc1`, the Potency result in the assay on MCC-26, in the assay with MKL-1, in the assay on MKL-2, in the assay with UISO, in the assay with WaGa and with C33A was “inactive” in each case. In addition, the Potency entry with CAOV3, in the assay on CASKI, in the assay on Es-2, in the assay on HeLa, in the assay with Hek293T and in the assay on JEG-3 was “inactive” throughout. Further, the Potency entry with OV90, in the assay on PA-1, in the assay with SKOV3, with Tov-21-G, in the assay on Tov112D and in the assay on astro was “inactive” throughout. The activity, negative = cell killing in assay [1] (at 45.9 µM (top of the series), tumour line B) was -2.89%; in assay [1] (at 45.9 µM (top of the series), tumour line D) it was -17.2%; in [1] (setting [2]) it was -7.69%; in assay [1] (setting [3]), -21%; in [1] (setting [4]), -29.2%; in assay [1] (setting [5]), -27.8%. In [1] (tumour line A), the Potency was 35.5 µM (active).

Consider `CN(C)c1ccc(N=NS(=O)(=O)O)cc1`, for which the Potency entry in the assay with MCC-26, in the assay with C33A, in the assay on CASKI, with Es-2, with HeLa and in the assay on Hek293T was “inactive” throughout. Further, the Potency result in the assay on Tov-21-G was “inactive”. Moreover, the Potency is 5.12 µM (active) in the assay with MKL-1, 6.44 µM (active) with MKL-2 and 40.7 µM (active) with WaGa. The activity, negative = cell killing in [1] (setting [3]) was -16.9%.

On to `CC(C)OC(=O)c1cc(C(=O)OC(C)C)cc([N+](=O)[O-])c1`, for which the Potency result in the assay on MCC-26, in the assay with MKL-1, in the assay on MKL-2, in the assay with UISO, with WaGa and in the assay with C33A was “inactive” throughout. For the same compound, the Potency entry in the assay on CAOV3, in the assay on CASKI, with Es-2, in the assay on HeLa, in the assay on Hek293T and with JEG-3 was “inactive” in each case. Moreover, the Potency entry in the assay on OV90, in the assay with PA-1, in the assay on Tov-21-G and in the assay with Tov112D was “inactive” throughout. The activity, negative = cell killing in assay [1] (at 91.6 µM (top of the series), tumour line A) is -39.8%; in [1] (setting [3]), -8.41%; in [1] (setting [4]), -19.6%; in assay [1] (setting [5]), 10.5%.

For `CCCC(=O)OC[C@@H](OC(=O)CCC)[C@@H](OC(=O)CCC)[C@H](Cn1c2nc(=O)[nH]c(=O)c-2nc2cc(C)c(C)cc21)OC(=O)CCC`, the Potency entry in the assay with MCC-26, with C33A, in the assay on CAOV3, with CASKI, in the assay with Es-2 and in the assay on HeLa was “inactive” in each case. Also, the Potency result with Hek293T, in the assay on PA-1, in the assay with SKOV3, in the assay on Tov-21-G, in the assay on Tov112D and with astro was “inactive” each time. Besides, the Potency in the assay on MKL-1 was 6.68 µM (active); in the assay on MKL-2, 3.35 µM (active); in the assay on WaGa, 4.22 µM (active); in assay [1] (tumour line A) it was 8.91 µM (active); in assay [1] (tumour line D) it was 12.6 µM (active). In addition, the outcome in the assay on NIH3T3 was inactive. The activity, negative = cell killing in assay [1] (setting [2]) is -29.1%.
